Records with an inconclusive call do not appear. Active and inactive are the calls of the source. Unless noted, calls follow the shape of the dose curve; as a rule, active = well fitted curve in the direction sought with a large enough effect; inconclusive = small, poorly fitted or top-dose-only effect, or another doubt; inactive = no such curve, though single readings can be large; an effect the other way counts as inactive or inconclusive.
Tests used:
[1] = Quantitative high throughput screen for delayed death inhibitors of the malarial parasite plastid, 96 hour incubation (AID 488745); also: nearly all actives have a fitted effect of over 70% in size; also: potency is read from the fitted curve at half-maximal effect
Method in brief: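 Infected erythrocytes were added to compound in Albumax-supplemented RPMI 1640 at 0.1% parasitemia and 2% hematocrit (final), incubated 96 h at 37 C under 5% CO2, then luciferase reagent was added and luminescence measured.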

[2] = Quantitative high throughput screen for delayed death inhibitors of the malarial parasite plastid, 48 hour incubation (AID 488752); also: nearly all actives have a fitted effect of over 65% in size; also: potency is read from the fitted curve at half-maximal effect
Method in brief: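 Readout is firefly luciferase luminescence from a reporter integrated into the parasite genome, with lower signal taken as inhibited growth. Infected red cells (0.1% parasitemia, 2% hematocrit final) are cultured with compound for one 48 h cycle at 37 C.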

[3] = biological target: Thioredoxin reductase 1, cytoplasmic (Rattus norvegicus) (UniProt O89049); experiment: qHTS Assay for Substrates of Mammalian Selenoprotein Thioredoxin Reductase 1 (TrxR1) (AID 488772);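 also: NADPH fluorescence in the first read after selenite addition and not the 8 min delta; series mostly up to about 57 µM; 0% is about no effect; a drop in NADPH fluorescence below the no-compound background marks a TrxR1 substrate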
Sequence of Thioredoxin reductase 1, cytoplasmic (Rattus norvegicus) (O89049 whole entry, looked up): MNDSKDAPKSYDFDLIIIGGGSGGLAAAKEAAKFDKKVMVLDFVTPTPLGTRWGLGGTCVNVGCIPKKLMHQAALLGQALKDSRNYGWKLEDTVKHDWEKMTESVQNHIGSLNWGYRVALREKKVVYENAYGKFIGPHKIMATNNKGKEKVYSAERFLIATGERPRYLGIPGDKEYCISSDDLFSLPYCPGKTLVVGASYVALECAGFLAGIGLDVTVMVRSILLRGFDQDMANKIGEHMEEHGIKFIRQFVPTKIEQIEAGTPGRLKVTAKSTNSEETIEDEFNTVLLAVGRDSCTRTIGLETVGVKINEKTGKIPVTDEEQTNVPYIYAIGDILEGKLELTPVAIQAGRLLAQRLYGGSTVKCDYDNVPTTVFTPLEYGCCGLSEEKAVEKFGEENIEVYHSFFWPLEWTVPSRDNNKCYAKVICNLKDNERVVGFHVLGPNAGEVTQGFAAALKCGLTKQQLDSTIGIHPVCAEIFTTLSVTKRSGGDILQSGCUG
Method in brief: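 Quantitative HTS in Tris-HCl buffer at pH 7.5 with EDTA and Tween-20, using rat TrxR1, 400 uM NADPH and 400 uM selenite (final). A fall in initial NADPH fluorescence relative to background marked substrate behaviour.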

[4] = biological target: Flap endonuclease 1 (Homo sapiens) (UniProt P39748); experiment: qHTS Validation Assay for the Inhibitors of Human Flap endonuclease 1 (FEN1) (AID 488816); also: potency is read from the fitted curve at half-maximal effect
Method in brief: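 Readings taken at 0 and 15 min after starting the reaction with 50 nM (final) substrate supplied the signal. Compounds had first sat with 10 nM FEN1 reagent for 15 min at room temperature. Values come from Hill-equation concentration-response fits.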

[5] = biological target: M-phase phosphoprotein 8 (Homo sapiens) (UniProt Q99549); experiment: qHTS Validation Assay for Inhibitors for MPP8 Chromodomain Interactions with Methylated Histone Tails (AID 488949); also: nearly all actives have a fitted effect of over 55% in size; also: potency is read from the fitted curve at half-maximal effect
Sequence of M-phase phosphoprotein 8 (Homo sapiens) (Q99549 whole entry, looked up): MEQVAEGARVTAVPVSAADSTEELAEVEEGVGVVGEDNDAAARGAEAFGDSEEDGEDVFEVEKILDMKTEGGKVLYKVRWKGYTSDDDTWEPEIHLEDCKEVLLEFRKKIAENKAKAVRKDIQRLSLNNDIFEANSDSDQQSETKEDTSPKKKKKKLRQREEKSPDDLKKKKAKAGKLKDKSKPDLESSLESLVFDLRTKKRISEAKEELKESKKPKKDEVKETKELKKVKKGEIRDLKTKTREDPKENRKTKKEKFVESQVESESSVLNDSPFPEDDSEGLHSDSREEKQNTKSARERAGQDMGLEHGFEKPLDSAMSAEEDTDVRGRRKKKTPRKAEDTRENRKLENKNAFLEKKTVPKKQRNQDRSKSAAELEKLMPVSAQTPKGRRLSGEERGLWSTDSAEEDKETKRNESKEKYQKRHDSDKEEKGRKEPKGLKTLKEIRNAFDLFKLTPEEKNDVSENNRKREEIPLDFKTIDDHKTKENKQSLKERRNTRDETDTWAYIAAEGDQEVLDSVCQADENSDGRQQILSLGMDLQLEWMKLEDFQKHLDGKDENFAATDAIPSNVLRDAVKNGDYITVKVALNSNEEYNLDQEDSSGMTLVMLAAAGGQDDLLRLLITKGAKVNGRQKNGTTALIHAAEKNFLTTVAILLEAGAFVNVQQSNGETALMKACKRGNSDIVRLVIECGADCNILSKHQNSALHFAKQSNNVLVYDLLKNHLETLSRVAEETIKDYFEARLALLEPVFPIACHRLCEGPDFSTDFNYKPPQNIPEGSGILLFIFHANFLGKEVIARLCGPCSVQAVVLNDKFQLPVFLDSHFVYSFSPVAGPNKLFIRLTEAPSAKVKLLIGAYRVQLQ
Method in brief: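 MPP8 (50 nM) was pre-bound to 50 nM biotinylated H3(1-18)K9me3 peptide in PBS pH 7.4 with 0.01% Tween-20. Compounds were then added for 30 min at room temperature, and complex disruption was read by AlphaScreen with streptavidin donor and nickel-chelate acceptor beads.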

[6] = biological target: Methanococcus maripaludis chaperonin (MmCpn) (UniProt Q6LX38); experiment: High-Throughput Screening for Modulators of Cytosolic Chaperonin Activity: MmCpn Primary Screen (AID 488978);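 also: 50 nM MmCpn enzyme hydrolysing 30 µM ATP at 37 °C; 0% is about no effect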
Sequence of Methanococcus maripaludis chaperonin (MmCpn) (Q6LX38 1-543): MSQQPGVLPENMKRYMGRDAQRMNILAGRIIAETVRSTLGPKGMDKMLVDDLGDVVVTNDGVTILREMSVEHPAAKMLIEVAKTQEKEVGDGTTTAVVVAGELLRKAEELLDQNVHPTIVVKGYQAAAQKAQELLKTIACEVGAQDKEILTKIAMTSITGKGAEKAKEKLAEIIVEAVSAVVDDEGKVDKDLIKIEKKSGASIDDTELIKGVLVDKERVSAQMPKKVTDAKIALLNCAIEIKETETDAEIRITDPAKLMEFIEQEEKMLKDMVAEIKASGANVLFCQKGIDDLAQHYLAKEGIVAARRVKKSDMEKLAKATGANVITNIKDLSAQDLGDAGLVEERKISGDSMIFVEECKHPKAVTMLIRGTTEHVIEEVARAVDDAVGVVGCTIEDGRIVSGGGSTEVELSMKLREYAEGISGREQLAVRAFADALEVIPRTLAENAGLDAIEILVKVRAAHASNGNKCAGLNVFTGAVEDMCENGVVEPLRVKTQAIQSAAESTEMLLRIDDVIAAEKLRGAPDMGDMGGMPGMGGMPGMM
Method in brief: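 MmCpn at 50 nM final was preincubated 5 min at RT with compound. ATP was then added at 30 uM final for 10 min at 37 C. ADP formed was detected by Transcreener HTRF (665/590 nm).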

[7] = biological target: Transient receptor potential cation channel subfamily V member 1 (Homo sapiens) (UniProt Q8NER1); experiment: HTS Assay for Compounds that Act as Enhancers of the Vanilloid Receptor 1 (AID 488979); also: 0% is about no effect
Sequence of Transient receptor potential cation channel subfamily V member 1 (Homo sapiens) (Q8NER1 whole entry, looked up): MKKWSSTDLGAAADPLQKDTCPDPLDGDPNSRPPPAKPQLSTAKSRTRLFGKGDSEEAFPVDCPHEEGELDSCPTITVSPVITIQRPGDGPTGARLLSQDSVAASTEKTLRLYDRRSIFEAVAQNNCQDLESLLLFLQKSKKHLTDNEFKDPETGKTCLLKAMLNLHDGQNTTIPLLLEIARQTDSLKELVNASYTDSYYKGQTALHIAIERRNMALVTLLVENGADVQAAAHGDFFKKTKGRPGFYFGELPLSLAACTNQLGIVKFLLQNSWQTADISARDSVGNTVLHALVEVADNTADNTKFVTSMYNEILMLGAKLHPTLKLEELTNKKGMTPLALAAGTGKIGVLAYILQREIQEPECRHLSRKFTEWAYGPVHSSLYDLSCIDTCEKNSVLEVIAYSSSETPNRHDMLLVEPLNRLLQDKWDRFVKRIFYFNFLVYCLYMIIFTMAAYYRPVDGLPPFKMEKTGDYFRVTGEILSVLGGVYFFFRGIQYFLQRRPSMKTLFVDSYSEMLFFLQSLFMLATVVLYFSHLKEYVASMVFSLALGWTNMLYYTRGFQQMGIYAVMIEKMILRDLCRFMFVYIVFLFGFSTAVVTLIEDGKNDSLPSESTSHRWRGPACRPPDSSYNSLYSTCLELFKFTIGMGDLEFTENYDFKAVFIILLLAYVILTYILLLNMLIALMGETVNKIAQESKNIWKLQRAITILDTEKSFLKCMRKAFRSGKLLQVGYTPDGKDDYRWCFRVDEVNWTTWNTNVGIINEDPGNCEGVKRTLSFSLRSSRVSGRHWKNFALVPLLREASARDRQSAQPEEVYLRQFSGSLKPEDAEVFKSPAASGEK
Method in brief: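 Calcium influx kinetics via Fluo-8 (480/520 nm) in TRPV1-expressing cells, 2000/well cultured overnight at 35.5C. Compound-alone read 3 min (agonist phase), followed by EC20 capsaicin challenge for 2 min (enhancer phase).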

[8] = biological target: Thyrotropin receptor (Homo sapiens) (UniProt P16473); experiment: qHTS Assay for Antagonists of the Thyroid Stimulating Hormone Receptor (AID 488980); also: series mostly up to about 58 µM; 0% is about no effect
Method in brief: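 TSHR-transfected HEK293 cells (2000/well) in HEPES-buffered HBSS with 70 uM RO 20-1724 were stimulated with 4 nM TSH (EC80, final) in the presence of compound. cAMP was measured by HTRF competition after lysis and 30 min at RT.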

[9] = biological target: D(1A) dopamine receptor (Homo sapiens) (UniProt P21728); experiment: HTS Assay for Allosteric Agonists of the Human D1 Dopamine Receptor: Primary Screen for Potentiators (AID 488982); also: 0% is about no effect
Method in brief: (§1)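 Calcium flux in an inducible, force-coupled HEK293 Trex D1 line (overnight at 30 C): agonist mode is the 180 s kinetic read after compound; potentiator mode is the following 180 s read after dopamine at EC20.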

[10] = biological target: D(1A) dopamine receptor (Homo sapiens) (UniProt P21728); experiment: HTS Assay for Allosteric Agonists of the Human D1 Dopamine Receptor: Primary Screen for Antagonists (AID 488983);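 also: calcium flux response to an EC80 dopamine challenge measured with no-wash dye; nearly all actives have a fitted effect of over 65% in size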; also: potency is read from the fitted curve at half-maximal effect
Method in brief: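 Cells are induced with tetracycline and incubated overnight at 30 C, then loaded with calcium dye for 30 to 90 minutes at room temperature. Compound addition is followed by a 180 s read, then an EC80 dopamine addition and another 180 s read.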

[11] = Validation screen for small molecules that induce genotoxicity in human embryonic kidney (HEK293T) cells expressing luciferase-tagged ELG1 (AID 493106); also: 0% is about no effect
Method in brief: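 Luminescence from an ELG1-luciferase fusion serves as the read-out, rising when genetic stress elevates ELG1 protein. HEK293T reporter cells (2,000 per well) received 23 nL compound, incubated 16 hr at 37 °C, then ONE-Glo for 30 min at room temperature.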

[12] = biological target: ATPase family AAA domain-containing protein 5 (Homo sapiens) (UniProt Q96QE3); experiment: Validation screen for small molecules that inhibit ELG1-dependent DNA repair in human embryonic kidney (HEK293T) cells expressing luciferase-tagged ELG1 (AID 493107); also: nearly all actives have a fitted effect of over 70% in size; also: potency is read from the fitted curve at half-maximal effect
Sequence of ATPase family AAA domain-containing protein 5 (Homo sapiens) (Q96QE3 whole entry, looked up, the tested form may be a part): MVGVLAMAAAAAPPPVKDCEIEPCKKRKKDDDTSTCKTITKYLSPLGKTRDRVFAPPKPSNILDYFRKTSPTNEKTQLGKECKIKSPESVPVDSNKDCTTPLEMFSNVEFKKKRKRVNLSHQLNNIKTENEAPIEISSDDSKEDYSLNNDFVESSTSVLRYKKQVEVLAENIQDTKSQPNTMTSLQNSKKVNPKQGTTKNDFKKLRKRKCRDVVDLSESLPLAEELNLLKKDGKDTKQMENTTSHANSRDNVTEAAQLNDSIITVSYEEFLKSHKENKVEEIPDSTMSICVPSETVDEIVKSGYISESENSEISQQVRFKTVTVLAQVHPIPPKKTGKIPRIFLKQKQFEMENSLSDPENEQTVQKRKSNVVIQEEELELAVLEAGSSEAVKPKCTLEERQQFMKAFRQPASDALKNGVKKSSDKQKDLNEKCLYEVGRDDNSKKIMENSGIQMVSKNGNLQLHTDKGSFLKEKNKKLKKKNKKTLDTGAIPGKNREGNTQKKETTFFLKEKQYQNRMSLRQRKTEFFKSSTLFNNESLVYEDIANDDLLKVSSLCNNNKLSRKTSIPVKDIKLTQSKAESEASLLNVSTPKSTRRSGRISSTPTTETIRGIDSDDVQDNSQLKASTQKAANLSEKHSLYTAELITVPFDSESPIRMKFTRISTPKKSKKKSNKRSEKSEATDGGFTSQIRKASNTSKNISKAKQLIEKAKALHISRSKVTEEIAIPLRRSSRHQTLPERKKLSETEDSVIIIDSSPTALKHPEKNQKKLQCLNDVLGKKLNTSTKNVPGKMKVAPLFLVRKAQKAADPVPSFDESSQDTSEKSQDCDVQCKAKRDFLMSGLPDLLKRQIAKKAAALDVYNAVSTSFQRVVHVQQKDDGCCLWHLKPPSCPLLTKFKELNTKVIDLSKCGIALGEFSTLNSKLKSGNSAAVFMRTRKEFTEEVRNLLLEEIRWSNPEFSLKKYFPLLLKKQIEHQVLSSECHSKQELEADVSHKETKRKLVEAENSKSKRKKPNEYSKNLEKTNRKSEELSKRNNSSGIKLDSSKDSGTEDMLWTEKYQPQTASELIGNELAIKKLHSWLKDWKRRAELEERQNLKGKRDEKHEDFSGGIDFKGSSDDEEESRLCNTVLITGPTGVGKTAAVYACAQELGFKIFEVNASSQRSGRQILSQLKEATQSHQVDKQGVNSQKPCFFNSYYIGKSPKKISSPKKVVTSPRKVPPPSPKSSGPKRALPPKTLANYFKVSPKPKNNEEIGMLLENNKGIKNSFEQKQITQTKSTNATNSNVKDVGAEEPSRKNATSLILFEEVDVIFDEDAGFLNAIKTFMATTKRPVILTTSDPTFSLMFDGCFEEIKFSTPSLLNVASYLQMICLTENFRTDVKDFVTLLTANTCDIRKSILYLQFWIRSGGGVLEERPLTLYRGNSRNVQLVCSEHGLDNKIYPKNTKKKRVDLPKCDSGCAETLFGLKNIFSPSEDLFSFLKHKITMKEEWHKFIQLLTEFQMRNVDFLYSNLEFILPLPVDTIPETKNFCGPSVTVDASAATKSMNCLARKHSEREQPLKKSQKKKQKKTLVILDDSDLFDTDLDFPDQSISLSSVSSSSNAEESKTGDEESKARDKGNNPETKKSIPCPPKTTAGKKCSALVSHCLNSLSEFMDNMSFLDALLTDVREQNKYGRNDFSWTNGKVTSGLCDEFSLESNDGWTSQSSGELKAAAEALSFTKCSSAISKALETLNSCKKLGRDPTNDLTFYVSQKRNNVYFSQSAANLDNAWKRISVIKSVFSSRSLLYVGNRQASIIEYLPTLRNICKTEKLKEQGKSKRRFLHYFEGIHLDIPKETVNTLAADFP
Method in brief: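 Luminescence from ONE-Glo, developed 30 min at room temperature, served as read-out of ELG1-luciferase levels. Beforehand, reporter HEK293T cells received 5-fluorouridine plus test compound for 16 hr at 37 °C.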

[13] = biological target: Thyrotropin-releasing hormone receptor (Homo sapiens) (UniProt P34981); experiment: qHTS for Small Molecule Agonists and Allosteric Enhancers of Human TRH Receptor: Validation Screen for Agonists (AID 493127;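 active = calcium activation more than 3 SD above the typical response in the agonist read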;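 also: intracellular calcium rise by fluo-8 fluorescence before TRH EC20 addition; 0% is about no effect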); settings: TRH receptor agonist cell assay; at 2 µM; stronger effect = higher value
Method in brief: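 Cells 2000/well, 10% FCS, 18 h 33.5C/5% CO2 → fluo-8 Ca dye, RT 30 min–1.5 h → FDSS baseline 10 × 1 s → compound added → 230 cycles (1 s/cycle) agonist mode. TRH controls.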

[14] = Nrf2 qHTS screen for inhibitors: Validation (AID 493153; active = well fitted inhibition curve with a large enough effect in the main read-out, with a control signal flat, not every such curve was filed as active); settings: Potency: luciferase luminescence; viability change: measured here: cytotoxicity max response
Method in brief: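 Luminescence from an ARE-firefly luciferase reporter in A549 cells gives Nrf2 inhibition; an earlier CellTiter-Fluor fluorescent read flags cytotoxicity. Cells in 5% FBS OPTI-MEM received compound dilution series for 18-24 h at 37°C.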

[15] = qHTS for Inhibitors of Cell Surface uPA Generation: Validation Assay (AID 493164); also: 0% is about no effect
Method in brief: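 RAW 264.7 cells (4000/well) were plated overnight, then exposed for 18 h at 37 C, 5% CO2 to compounds in a 7-point 1:5 titration (2.45 nM–38.3 uM final). Intracellular ATP was read by ATP-Lite luminescence.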

[16] = biological target: Thioredoxin reductase 1, cytoplasmic (Rattus norvegicus) (UniProt O89049); experiment: qHTS Assay for Inhibitors of Mammalian Selenoprotein Thioredoxin Reductase 1 (TrxR1) (AID 488773); settings: Potency: inhibition; also: nearly all actives have a fitted effect of over 40% in size; also: potency is read from the fitted curve at half-maximal effect
Method in brief: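 Steps: enzyme (90 nM) plus NADPH (400 uM final), 5 min at ~22 deg C; compound added, 15 min; selenite (400 uM final) added; fluorescence followed for 8 min. Concentration-response curves derived from the normalized delta values.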

[17] = biological target: D(1A) dopamine receptor (Homo sapiens) (UniProt P21728); experiment: HTS Assay for Allosteric Agonists of the Human D1 Dopamine Receptor: Primary Screen for Agonists (AID 488981); also: 0% is about no effect
Method in brief: as §1

[18] = biological target: Chromobox protein homolog 1 (Homo sapiens) (UniProt P83916); experiment: qHTS Validation Assay for Inhibitors of HP1-beta Chromodomain Interactions with Methylated Histone Tails (AID 488953); also: nearly all actives have a fitted effect of over 50% in size; also: potency is read from the fitted curve at half-maximal effect
Sequence of Chromobox protein homolog 1 (Homo sapiens) (P83916 whole entry, looked up): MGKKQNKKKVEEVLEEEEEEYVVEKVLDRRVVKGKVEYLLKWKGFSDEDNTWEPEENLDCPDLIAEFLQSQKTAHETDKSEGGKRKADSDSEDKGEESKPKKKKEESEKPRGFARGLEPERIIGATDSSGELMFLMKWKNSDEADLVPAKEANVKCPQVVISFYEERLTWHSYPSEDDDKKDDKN
Method in brief: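 50 nM HP1-beta + 50 nM biotin-H3(1-18)K9me3, PBS pH 7.4, 0.01% Tween-20, 30 min RT; compound added, 30 min RT; AlphaScreen beads 10 ug/mL final, 30 min dark; luminescence read.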

[19] = biological target: ATP-dependent 6-phosphofructokinase (Trypanosoma brucei brucei) (UniProt O15648); experiment: qHTS Assay to Find Inhibitors of T. brucei phosphofructokinase: hit validation (AID 492961);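 also: luminescence reports ADP formed as PFK phosphorylates fructose-6-phosphate with ATP; series mostly up to about 51 µM; % is scaled to controls: 0 for no effect and ±100 for the full control effect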
Method in brief: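 Measures ADP output of PFK (1.25 nM) at 0.1 mM ATP, 0.5 mM F6P, pH 8.0 TEA buffer with 5 mM MgCl2. No-enzyme wells define full inhibition; uninhibited enzyme wells define zero.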

NCC(O)c1cc(O)c(O)cc1F (stereo not given)
inactive: Potency [1] | Potency [2] | outcome [3] | outcome [6] | outcome [7] | outcome [8] | Potency [9] | Potency [11] | Potency [12] | activation [13] 1.38% | Potency [14] | outcome [15]
active: Potency [4] 2.67 µM | Potency [5] 18.9 µM | Potency [10] 2.51 µM
-0.467%: viability change [14]

CCCCCCC(C)(C)c1ccc([C@@H]2C[C@H](O)CC[C@H]2CCCO)c(O)c1
inactive: Potency [16] | Potency [4] | Potency [5] | outcome [6] | outcome [7] | outcome [8] | Potency [17] | Potency [10] | Potency [11] | activation [13] 1.06% | Potency [14]
active: Potency [1] 4.65 µM | Potency [2] 11.7 µM | Potency [12] 16.4 µM
3.03%: viability change [14]

COc1ccc(OC)c(C(O)C(C)N)c1 (stereo not given)
-6.5%: viability change [14]
inactive: Potency [1] | Potency [2] | outcome [3] | Potency [4] | Potency [5] | Potency [18] | outcome [6] | outcome [7] | outcome [8] | Potency [17] | Potency [9] | Potency [10] | Potency [19] | Potency [11] | Potency [12] | activation [13] 1.12% | Potency [14] | outcome [15]

CC(C)(C)c1cc(C=C(C#N)C#N)cc(C(C)(C)C)c1O
inactive: Potency [4] | outcome [6] | outcome [7] | outcome [8] | Potency [17] | Potency [9] | Potency [11] | activation [13] 0.125%
active: Potency [1] 1.85 µM | Potency [2] 1.47 µM | Potency [16] 16.8 µM | Potency [5] 10 µM | Potency [18] 7.94 µM | Potency [12] 2.31 µM

C[N+](C)(C)CCOC(=O)CBr
-12.9%: viability change [14]
inactive: Potency [1] | Potency [2] | Potency [16] | Potency [5] | Potency [18] | outcome [6] | outcome [7] | Potency [17] | Potency [9] | Potency [10] | Potency [11] | Potency [12] | activation [13] 1.06% | Potency [14]

NC(Cc1ccc(N(CCCl)CCCl)cc1)C(=O)O (stereo not given)
inactive: outcome [3] | Potency [4] | Potency [5] | outcome [6] | outcome [7] | outcome [8] | Potency [17] | Potency [9] | Potency [10] | Potency [12] | activation [13] -0.125% | outcome [15]
active: Potency [1] 14.7 µM | Potency [2] 8.28 µM | Potency [18] 0.0067 µM

Cc1o[nH]c(=O)c1CC(N)C(=O)O (stereo not given)
2.81%: viability change [14]
inactive: Potency [1] | Potency [2] | outcome [3] | Potency [16] | Potency [4] | Potency [5] | outcome [6] | outcome [7] | Potency [17] | Potency [9] | Potency [10] | Potency [11] | Potency [12] | Potency [14]

CCCN1CCCC2Cc3[nH]ncc3CC21 (stereo not given)
inactive: Potency [1] | Potency [2] | Potency [5] | outcome [7] | outcome [8]

C=CCN1C[C@@H](C)N([C@H](c2ccc(C(=O)N(CC)CC)cc2)c2cccc(OC)c2)C[C@@H]1C
active: Potency [1] 4.65 µM | Potency [2] 5.22 µM
inactive: outcome [3] | Potency [16] | Potency [4] | Potency [5] | outcome [6] | outcome [7] | outcome [8] | Potency [17] | Potency [10] | Potency [11] | Potency [12] | activation [13] 2.06% | Potency [14]
4.14%: viability change [14]
